# Measurements as given in PubChem BioAssay (NCI).
# About 83,000 compounds went through this panel and 20% of them were active in at least one assay; those are over-represented in the sample as a whole.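 Step 1: grow cells in 96-well plates. Step 2: add test compound at a single concentration. Step 3: incubate 48 h. Step 4: record percent growth.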 Calls of active or inactive are those of the source. Rule for the calls: active = growth percent below 10; inactive = the rest.
# Tested on: HL-60(TB) leukemia
# Experiment: NCI-60 one-dose screen, 48 h (100 = growth as untreated, 0 = no growth, -100 = all killed)
# Conditions: 10 µM unless noted
row,SMILES,growth
1,CC(C)C[C@H](NC(=O)[C@H](Cc1cccc2ccccc12)NS(=O)(=O)c1cccc2cccnc12)B(O)O,-17.2% (active)
2,COc1cc(/C=N/Nc2nc(-c3ccc(F)cc3)c(C#N)c(N3CCOCC3)n2)ccc1O,72.5% (inactive)
3,c1coc(CNc2ccnc(Nc3ccc(OCCN4CCCCC4)cc3)n2)c1,74.6% (inactive)
4,COc1ccc(Oc2nc(Nc3ccc(N4CCCCC4)nc3)ncc2NC(=O)c2cc(OC)cc(OC)c2)cc1,0.492% (active)
5,Cc1nc2sc(C(=O)Nc3ccccc3)c(N)c2cc1C(=O)/C=C/c1ccccc1,3.44% (active)
6,[2H]C1([2H])CCN(C(=O)C2CC2)c2cc(NS(=O)(=O)c3ccc(-c4cccc(C(N)=O)c4)cc3)ccc21,-0.857% (active)
7,c1csc(C2=NN3C(C2)c2ccccc2OC3c2ccncc2)c1 (centres undefined),97.8% (inactive)
8,CCOc1ccc(-n2c(-c3cc(OC)c(OC)c(OC)c3)nnc2-c2ccc(OC)cc2N)cc1,28.5% (inactive)
9,O=C1c2ccccc2-c2c1c1c(NCCCO)nc3ccccc3c1n2Cc1ccccc1,48.9% (inactive)
10,CCOC(=O)c1c(-c2ccc(O)cc2)c(C#N)c2c(C#N)c(N)nn2c1N,22.5% (inactive)
11,O=C1/C=C/[C@@H](O)[C@@H]2C[C@@H](O)C[C@H]2/C=C/CCC[C@H](CO)O1,-25.4% (active)
12,CCCOc1ccc2c(c1)CC[C@@H]1[C@@H]2CC[C@@]2(C)[C@H]1CC[C@]2(C)O,78.8% (inactive)
13,COc1ccc(/C=C/C(c2cc(OC)c(OC)c(OC)c2)n2cncn2)cc1 (centres undefined),-17.9% (active)
14,Clc1cccc(-c2nc(-c3cccs3)no2)c1,98.4% (inactive)
15,O=C1/C(=C/c2ccc(Cl)cc2)CN(C(=O)C(Cl)Cl)C/C1=C\c1ccc(Cl)cc1,-19.3% (active)
16,Cc1c(C(=O)N[C@H](CO)Cc2ccccc2)[nH]c2ccc(Cl)cc2c1=O,99.7% (inactive)
17,N=C(N)c1ccc(-c2ccc(-c3ccc4ccccc4c3)s2)cc1,86.7% (inactive)
18,CC1(C)CCC(=NNC(N)=S)CC1,109% (inactive)
19,CC1=NC(c2ccc(Cl)cc2)C2=C(N1)/C(=C/c1ccc(Cl)cc1)CCC2 (centres undefined),85.8% (inactive)
20,CNC(=O)c1c(NC(=O)c2ccc(C(C)(C)C)cc2)sc2c1CCC(=O)C2,-13.2% (active)
21,CCN1C(=O)N(CC)C2C1NN=c1s/c(=C\c3ccccc3)c(=O)n12 (centres undefined),-45.3% (active)
22,CC1Cc2c(Cl)ncnc2N(C)c2ccc(Cl)cc21 (centres undefined),13.3% (inactive)
23,Nc1ccccc1SC1CC(=O)N(c2ccc(I)cc2)C1=O (centres undefined),65.6% (inactive)
24,COc1ccc(Nc2nc(-c3cc(O)c(C)c(C)c3O)cs2)cc1,7.17% (active)
